Source: the supplement of paper PMC10849652
The full data set covers some 7,900 targets. This sample favours those with a hit. About 0.6% of all pairs of compound and target were hits.

Columns and labels:
Assay in all cases: log2 fold change, soluble protein after heating vs DMSO (PISA); higher = thermal stabilisation; K562 cells, 10 uM, 30 min; active = over 0.2 and 3.5 SD of the protein, either way, in both replicates (recomputed)
[1] = compound: C1=CC=C(C=C1)[C@H](COC2=CC3=C(C=C2)NC(=O)N3)NC(=O)C4=CC=CN(C4=O)CC5=CC(=C(C=C5)F)F
Outline: (§1)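 Soluble protein was quantified by TMTpro 16plex LC-MS/MS after channel sums were equalised. It was obtained as the supernatant after 21,000xg for 90 min from pooled aliquots of K562 cells (2×10^6 cells/mL, 10 μM compound, 30 min) heated for 3 min across 48°C-58°C and extracted in PBS with 0.5% NP-40 at 4°C. Thermal stability values are relative to control samples and come from duplicates. They are given as log2 fold changes.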

[2] = compound: CC1=C(SC2=C1C(=N[C@H](C3=NN=C(N32)C)CC(=O)N)C4=CC=C(C=C4)Cl)C
Outline: as §1

[3] = compound: CC1=C2C(=CC=C1)N=C(N(C2=O)C3=CC=CC=C3C)CN4C=NC5=C(N=CN=C54)N
Outline: as §1

[4] = compound: Cc1sc2c(c1C)C(c1ccc(Cl)cc1)=N[C@@H](CC(=O)OC(C)(C)C)c1nnc(C)n1-2
Outline: as §1

[5] = compound: c1ccc([C@@H]2C[C@H]2NC2CCNCC2)cc1
Outline: as §1

Measured: log2 fold change

WDR18 (UniProt Q9BV38)
UniProt Q9BV38, sequence (Q9BV38 whole entry, looked up): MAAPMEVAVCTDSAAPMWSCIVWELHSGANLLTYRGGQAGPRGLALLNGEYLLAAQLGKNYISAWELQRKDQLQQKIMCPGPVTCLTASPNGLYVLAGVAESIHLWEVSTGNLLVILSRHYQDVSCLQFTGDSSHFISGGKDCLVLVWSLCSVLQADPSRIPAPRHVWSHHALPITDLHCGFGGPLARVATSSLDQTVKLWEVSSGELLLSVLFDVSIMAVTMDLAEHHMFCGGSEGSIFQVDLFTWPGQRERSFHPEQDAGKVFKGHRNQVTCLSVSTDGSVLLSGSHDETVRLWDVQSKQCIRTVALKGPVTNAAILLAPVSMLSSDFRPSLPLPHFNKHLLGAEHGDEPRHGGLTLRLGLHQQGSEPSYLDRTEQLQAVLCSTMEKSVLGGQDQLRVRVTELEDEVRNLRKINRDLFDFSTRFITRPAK
inactive: [1] 0 | [2] 0.011 | [3] -0.019 | [4] -0.037 | [5] 0.019

UBAP2L isoform 1 (UniProt Q14157)
UniProt Q14157, sequence (Q14157 whole entry, looked up): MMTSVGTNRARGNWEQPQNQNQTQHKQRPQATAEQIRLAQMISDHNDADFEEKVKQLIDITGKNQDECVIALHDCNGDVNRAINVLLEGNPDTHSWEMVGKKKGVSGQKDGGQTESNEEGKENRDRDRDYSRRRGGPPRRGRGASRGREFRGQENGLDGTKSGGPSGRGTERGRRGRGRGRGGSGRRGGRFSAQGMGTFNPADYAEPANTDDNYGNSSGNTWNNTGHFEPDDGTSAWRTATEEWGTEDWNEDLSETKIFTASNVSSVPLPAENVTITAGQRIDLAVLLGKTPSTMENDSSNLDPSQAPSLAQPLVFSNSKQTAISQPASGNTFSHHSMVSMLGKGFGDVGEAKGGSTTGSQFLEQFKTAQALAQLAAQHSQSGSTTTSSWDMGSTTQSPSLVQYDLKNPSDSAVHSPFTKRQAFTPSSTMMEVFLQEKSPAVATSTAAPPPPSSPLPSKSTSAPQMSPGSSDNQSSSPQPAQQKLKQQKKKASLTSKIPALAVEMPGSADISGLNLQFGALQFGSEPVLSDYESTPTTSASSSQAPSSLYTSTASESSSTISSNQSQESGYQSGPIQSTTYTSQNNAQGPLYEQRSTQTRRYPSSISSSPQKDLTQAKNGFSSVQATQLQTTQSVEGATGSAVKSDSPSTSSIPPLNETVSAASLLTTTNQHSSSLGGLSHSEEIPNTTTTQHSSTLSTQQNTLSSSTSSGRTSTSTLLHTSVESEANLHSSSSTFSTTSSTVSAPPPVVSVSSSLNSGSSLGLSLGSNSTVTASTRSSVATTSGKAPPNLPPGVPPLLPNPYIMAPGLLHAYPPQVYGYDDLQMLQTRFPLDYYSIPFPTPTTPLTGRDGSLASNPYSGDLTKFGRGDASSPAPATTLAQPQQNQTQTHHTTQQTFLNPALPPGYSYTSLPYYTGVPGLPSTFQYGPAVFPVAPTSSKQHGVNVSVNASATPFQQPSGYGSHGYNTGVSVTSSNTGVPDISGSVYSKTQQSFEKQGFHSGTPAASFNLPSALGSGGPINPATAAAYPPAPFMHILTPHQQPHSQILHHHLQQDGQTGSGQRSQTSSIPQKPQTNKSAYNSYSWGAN
inactive: [1] 0.038 | [2] 0.004 | [3] 0.059 | [4] 0.001 | [5] 0.011

TUBAL3 (UniProt A6NHL2)
UniProt A6NHL2, sequence (A6NHL2 whole entry, looked up): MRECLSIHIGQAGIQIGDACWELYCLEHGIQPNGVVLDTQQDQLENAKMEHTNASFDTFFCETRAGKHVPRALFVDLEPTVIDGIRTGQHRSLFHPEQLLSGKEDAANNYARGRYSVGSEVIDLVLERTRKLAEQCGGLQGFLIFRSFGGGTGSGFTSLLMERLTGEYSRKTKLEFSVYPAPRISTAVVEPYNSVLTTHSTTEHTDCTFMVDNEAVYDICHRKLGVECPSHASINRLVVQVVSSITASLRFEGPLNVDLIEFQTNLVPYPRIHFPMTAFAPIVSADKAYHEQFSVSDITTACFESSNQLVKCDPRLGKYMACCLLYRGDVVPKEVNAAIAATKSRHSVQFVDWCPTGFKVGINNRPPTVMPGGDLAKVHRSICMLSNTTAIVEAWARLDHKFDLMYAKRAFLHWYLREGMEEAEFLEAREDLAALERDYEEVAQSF
inactive: [1] -0.196 | [2] -0.012 | [3] 0.096 | [4] -0.051 | [5] 0.029

UNC119B (UniProt A6NIH7)
UniProt A6NIH7, sequence (A6NIH7 whole entry, looked up): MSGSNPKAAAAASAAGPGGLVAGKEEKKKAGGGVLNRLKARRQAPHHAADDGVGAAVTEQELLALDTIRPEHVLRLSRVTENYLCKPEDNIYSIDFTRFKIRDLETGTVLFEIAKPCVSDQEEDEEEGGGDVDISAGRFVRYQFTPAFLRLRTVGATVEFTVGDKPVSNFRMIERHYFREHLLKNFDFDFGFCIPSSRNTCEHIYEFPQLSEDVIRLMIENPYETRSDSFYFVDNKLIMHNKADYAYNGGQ
inactive: [1] -0.093 | [2] -0.013 | [3] 0.094 | [4] -0.016 | [5] -0.009

TRAPPC3 (UniProt O43617)
UniProt O43617, sequence (O43617 whole entry, looked up): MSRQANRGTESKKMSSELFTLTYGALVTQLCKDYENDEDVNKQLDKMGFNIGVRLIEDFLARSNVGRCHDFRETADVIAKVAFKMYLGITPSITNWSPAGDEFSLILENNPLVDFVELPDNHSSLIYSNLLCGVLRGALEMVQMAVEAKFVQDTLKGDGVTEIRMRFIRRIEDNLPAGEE
inactive: [1] -0.025 | [2] 0.03 | [3] 0.036 | [4] -0.024 | [5] 0.007

TOMM20 (UniProt Q15388)
UniProt Q15388, sequence (Q15388 whole entry, looked up): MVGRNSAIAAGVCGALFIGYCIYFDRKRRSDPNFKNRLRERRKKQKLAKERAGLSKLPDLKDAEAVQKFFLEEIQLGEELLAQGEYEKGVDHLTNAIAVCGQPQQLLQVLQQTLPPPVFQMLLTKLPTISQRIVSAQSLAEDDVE
inactive: [1] 0.021 | [2] 0.025 | [3] 0.028 | [4] 0.006 | [5] 0.008
